In PubChem BioAssay:
The source made the active and inactive calls. Unless noted, the rule behind the calls is not given here.

What was measured:
[1] = system: Aerobactin synthetase IucA (Klebsiella pneumoniae); assay: inhibition of K. pneumoniae IucA enzyme – biochemical, Tocris library, absorbance (AID 1345561); conditions: purified IucA enzyme assay, absorbance (OD) read-out; stronger effect = lower value;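 tested at 8 µM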;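 note: 100% = enzyme without compound and 0% = no enzyme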
[2] = viability loss with induced miR-34 in A549 – imaging, A549 dox-inducible miR-34, nuclei and caspase counts, primary screen (AID 1347080;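 active = compounds whose cell count with miR-34 switched on is under 0.7 times the count with it off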); conditions: A549 miR-34 inducible, Hoechst nuclei count, 48 h
[3] = galactose survival enhancers in mitochondrial complex I cybrids – cell-based, galactose medium, ATP luminescence, primary screen (AID 1645843;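 active = z-score of at least 1.8 in each of two replicates, scored against plate mean and spread of sample wells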;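 note: positive z means more ATP and so rescue of galactose-driven cybrid death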); conditions: complex I mutant cybrid cells, 72 h, stronger effect = higher value
[4] = compounds altering circadian rhythm period length – cell-based, LOPAC library, luminescence reporter (AID 2774); conditions: circadian reporter cells, at 7 µM, actives lie on both sides;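 note: values are relative to mean of DMSO wells on each plate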
[5] = system: Hepatitis C virus NS3 helicase; assay: blockers of NS3h binding to ssDNA – biochemical, fluorescence polarization, LOPAC1280 library, primary screen (AID 687035; in the data active = inhibition above about 37%); conditions: Purified HCV NS3 helicase, Cy5-dT15 ssDNA binding fluorescence polarization; stronger effect = higher value; concentration not given here
[6] = compounds altering Cy5-DNA-NS3h complex signal – biochemical, LOPAC1280, artefact control for HCV NS3 helicase inhibitor project (AID 687037); conditions: Cy5-DNA-NS3h complex fluorescence interference counterscreen
[7] = compounds altering viability of human ES cells (AID 493140); conditions: human embryonic stem cell survival screen; stronger effect = higher value;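 note: cells exposed to compounds for four days before counting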
[8] = stronger effect = lower value, cell number ratio, induced over uninduced
[9] = measured here: relative caspase fold change +Dox/-Dox
[10] = measured here: total cells with miR-34 induction, stronger effect = lower value
[11] = measured here: total cells without miR-34 induction

In the case of `CC(N)(C(=O)O)c1ccc(-c2nn[nH]n2)cc1` (centres undefined), the remaining activity [1] is reported as 94.5% (inactive), the fold change [2, 8] is reported as 0.913 (inactive) and the fold change [2, 9] is reported as 0.762. The cell count [2, 10] was 8200, the cell count [2, 11] was 8980 and the z-score [3] was 1.42 (inactive).

For `c1ccc(N2CCN(CCCOc3ccc4c(c3)OCO4)CC2)cc1`, the remaining activity [1] was 103% (inactive), the fold change [2, 8] was 0.912 (inactive) and the fold change [2, 9] was 0.762. For the same compound, the cell count [2, 10] was 8370, the cell count [2, 11] was 9180 and the z-score [3] was 0.385 (inactive).

With `N#C/C(=C\c1ccc(O)c(O)c1)C(=O)NCCCc1ccccc1` the period change [4] was 0.005 h (inactive), the inhibition [5] was -2% (inactive) and the fluorescence ratio (interference) [6] was 1 (inactive). For the same compound, the remaining activity [1] was 98.4% (inactive), the fold change [2, 8] was 0.871 (inactive) and the fold change [2, 9] was 1.07. For the same compound, the cell count [2, 10] was 7250, the cell count [2, 11] was 8330 and the z-score [3] was -0.64 (inactive).

With `CC(C)(C)c1cc(C(=O)/C=C/c2ccc(C(=O)O)cc2)cc(C(C)(C)C)c1` the remaining activity [1] was 108% (inactive), the fold change [2, 8] was 1.11 (inactive) and the fold change [2, 9] was 1.56. The cell count [2, 10] was 1370, the cell count [2, 11] was 1240 and the z-score [3] was -0.69 (inactive).

For `N#C/C(=C\c1ccc(O)c(O)c1)C(N)=O`, the survival [7] was 73 (inactive), the remaining activity [1] was 122% (inactive) and the fold change [2, 8] was 0.887 (inactive). It also gave a fold change [2, 9] of 1.74, a cell count [2, 10] of 9080 and a cell count [2, 11] of 10200. The z-score [3] was -0.47 (inactive).

In the case of `FC(F)(F)c1cc(CO[C@H]2CCCN[C@H]2c2ccccc2)cc(C(F)(F)F)c1`, the period change [4] is reported as 0 h (inactive), the remaining activity [1] is reported as 112% (inactive) and the fold change [2, 8] is reported as 1.01 (inactive). It also gave a fold change [2, 9] of 0.987, a cell count [2, 10] of 2150 and a cell count [2, 11] of 2140. The z-score [3] was -0.8 (inactive).

In the case of `COc1[nH]c2ccc(F)cc2c1C(=O)OCC1CCN(CCNS(C)(=O)=O)CC1`, the period change [4] is reported as -0.015 h (inactive), the remaining activity [1] is reported as 110% (inactive) and the fold change [2, 8] is reported as 0.927 (inactive). The fold change [2, 9] was 0.654, the cell count [2, 10] was 8220 and the cell count [2, 11] was 8880. The z-score [3] was -0.185 (inactive).

With `O/N=C/c1ccc(-c2ccc(O)c(F)c2)c(Cl)c1O` the remaining activity [1] was 117% (inactive), the fold change [2, 8] was 0.891 (inactive) and the fold change [2, 9] was 1.26. For the same compound, the cell count [2, 10] was 7880, the cell count [2, 11] was 8840 and the z-score [3] was -0.63 (inactive).
